Test results as given in PubChem BioAssay AID504854 (Southern Research Specialized Biocontainment Screening …, 2011).
Potency and affinity values are given separately. Values without a mark were called inactive. The rule behind the calls is not given here.

Test: Vero cell cytotoxicity, dose response, cytotoxicity control for M. tuberculosis growth inhibitor project, Vero cells, purified and synthesized compounds, set 4 (AID 504854)
Conditions: series mostly up to 100 µM; viability: at the top concentration

SMILES | viability [%]
Cc1[nH]c(=S)[nH]c(=O)c1C | 92.8
Cc1cnc(SCC(=O)NC2CCCCC2)[nH]c1=O | 86.8
Cc1nc(SCC(N)=O)[nH]c(=O)c1C | 92
Cc1cc(=O)[nH]c(=S)[nH]1 | 108
CN1CCC(NC(=O)CSc2nc3ccccc3c(=O)[nH]2)CC1 | 94.4
Cc1c[nH]c(=S)[nH]c1=O | 99.7
Cc1nc(SCC(=O)NCCC(C)C)[nH]c(=O)c1C | 89.4
Cn1c(SCC(=O)NC2CCCCC2)nc2ccccc2c1=O | 95.2
O=C(CSc1ccccn1)NC1CCCCC1 | 93.5
Nc1cc(=O)[nH]c(SCC(=O)NC2CCCCC2)n1 | 91.4
CCOC1OC(=O)C(Cl)=C1Nc1ccccc1C (configuration not stated) | 93.3
Cc1ccc(NC(=O)COC(=O)CCc2c[nH]c3ccccc23)cc1[N+](=O)[O-] | 95.8
